In the supplement of paper PMC12645437, “Orthogonal IMiD-Degron Pairs Induce Selective Protein Degradation in Cells” (ACS Chemical Biology, 2025):
Whole data set: some 8,300 sequences, median “log2 fold change of degron read counts, EGFP-low vs EGFP+ sorted cells (limma voom), compound-induced degradation” near -1.1, cut for the highest 2% near 3.2. The list comes from a sample in which the highest values are over-represented; it also holds similar and randomly drawn sequences.

T1: CRBN, Q96SW2
T1 chain: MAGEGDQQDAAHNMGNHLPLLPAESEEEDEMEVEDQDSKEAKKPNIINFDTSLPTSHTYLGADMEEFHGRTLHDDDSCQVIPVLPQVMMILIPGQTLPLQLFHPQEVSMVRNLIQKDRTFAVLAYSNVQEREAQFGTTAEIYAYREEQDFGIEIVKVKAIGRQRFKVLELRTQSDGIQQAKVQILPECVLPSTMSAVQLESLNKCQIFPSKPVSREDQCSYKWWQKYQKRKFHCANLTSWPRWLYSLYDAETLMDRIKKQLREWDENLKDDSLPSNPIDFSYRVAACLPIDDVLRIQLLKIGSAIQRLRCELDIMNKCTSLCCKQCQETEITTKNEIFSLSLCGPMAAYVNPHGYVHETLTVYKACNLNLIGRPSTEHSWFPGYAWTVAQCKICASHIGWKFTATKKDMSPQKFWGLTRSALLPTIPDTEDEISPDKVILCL


Target: T1, CRBN, Q96SW2
Assay: log2 fold change of degron read counts, EGFP-low vs EGFP+ sorted cells (limma voom), compound-induced degradation; higher = more compound-induced degradation of the degron-EGFP fusion; degrons are variants of IKZF1/3 zinc finger 2; compound dose not given here
Conditions: Jurkat, 18 h
[1] = compound: compound 19 (5-tert-butyl-thalidomide)
[2] = compound: compound 22 (5-morpholino-thalidomide)
[3] = compound: compound 33 (diphenyl IMiD analogue)
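Note: pooled lentiviral library of zinc finger degron-EGFP fusions in mCherry-positive Jurkat cells, FACS-sorted after compound exposure, with degron abundance counted by next-generation sequencing.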

Sequence | log2 fold change of degron read counts [1] | log2 fold change of degron read counts [2] | log2 fold change of degron read counts [3] | log2 fold change of degron read counts (compound: thalidomide)
FECEICGRSFTQKGNLLRHIKL [46F_47E_49E_50I_52G_53R_54S_55F_67L_, Q9UKT9] | -2.51 | -3.16 | -1.24 | -1.32
FNCEQCGAWFTQKGNLLRHIKL [46F_47N_49E_50Q_52G_53A_54W_55F_67L_, Q9UKT9] | -2.53 | -2.58 | -2.99 | -2.13
FLCDICGADFTQKGNLLRHIKL [46F_47L_49D_50I_52G_53A_54D_55F_67L_, Q9UKT9] | -2.36 | -3.49 | -2.12 | -2.22
FHCPICGRNFTQKGNLLRHIKL [46F_47H_49P_50I_52G_53R_54N_55F_67L_, Q9UKT9] | -0.818 | -0.983 | -0.208 | -0.527
FECEICGADFTQKGNLLRHIKL [46F_47E_49E_50I_52G_53A_54D_55F_67L_, Q9UKT9] | -1.96 | -2.74 | 0.273 | 0.225
LVCPICGFNCTQKGNLLRHIKL [46L_47V_49P_50I_52G_53F_54N_55C_67L_, Q9UKT9] | -0.376 | 1.56 | 1.51 | 2.74
LWCPICGFPCTQKGNLLRHIKL [46L_47W_49P_50I_52G_53F_54P_55C_67L_, Q9UKT9] | 1.54 | 1.47 | 1.88 | 1.22
FICPICGAPFTQKGNLLRHIKL [46F_47I_49P_50I_52G_53A_54P_55F_67L_, Q9UKT9] | 1.94 | 3.65 | 2.52 | 3.16
FQCPICGAPFTQKGNLLRHIKL [46F_47Q_49P_50I_52G_53A_54P_55F_67L_, Q9UKT9] | 3.38 | 3.6 | 2.53 | 3.65
FACPICGAPFTQKGNLLRHIKL [46F_47A_49P_50I_52G_53A_54P_55F_67L_, Q9UKT9] | 3.7 | 3.03 | 1.56 | 2.64
FICPICGADFTQKGNLLRHIKL [46F_47I_49P_50I_52G_53A_54D_55F_67L_, Q9UKT9] | -0.647 | 0.966 | 1.15 | 1.89
FMCPICGAPFTQKGNLLRHIKL [46F_47M_49P_50I_52G_53A_54P_55F_67L_, Q9UKT9] | 3.36 | 3.49 | 3.09 | 2.98
FMCPICGAMFTQKGNLLRHIKL [46F_47M_49P_50I_52G_53A_54M_55F_67L_, Q9UKT9] | -0.414 | -0.22 | 1.72 | 0.511
FQCPICGRPFTQKGNLLRHIKL [46F_47Q_49P_50I_52G_53R_54P_55F_67L_, Q9UKT9] | 0.103 | 1.27 | 0.384 | 2.92
FQCPICGAFFTQKGNLLRHIKL [46F_47Q_49P_50I_52G_53A_54F_55F_67L_, Q9UKT9] | -1.33 | -0.0266 | 2.3 | 2.67
FICPICGHPFTQKGNLLRHIKL [46F_47I_49P_50I_52G_53H_54P_55F_67L_, Q9UKT9] | -1.76 | -0.823 | -0.563 | 0.027
FACPICGAMFTQKGNLLRHIKL [46F_47A_49P_50I_52G_53A_54M_55F_67L_, Q9UKT9] | 2.8 | 1.12 | 0.702 | 0.265
FACPICGADFTQKGNLLRHIKL [46F_47A_49P_50I_52G_53A_54D_55F_67L_, Q9UKT9] | 2.75 | 0.745 | 0.673 | 0.2
FMCPICGADFTQKGNLLRHIKL [46F_47M_49P_50I_52G_53A_54D_55F_67L_, Q9UKT9] | -1.3 | -0.0353 | 2.99 | 1.23
FDCNICGAQFTQKGNLLRHIKL [46F_47D_49N_50I_52G_53A_54Q_55F_67L_, Q9UKT9] | -0.355 | -0.127 | -0.237 | 0.552

Sequence | log2 fold change of degron read counts [1] | log2 fold change of degron read counts [2] | log2 fold change of degron read counts [3] | log2 fold change of degron read counts (compound: thalidomide)
FRCEQCGALFTQKGNLLRHIKL [46F_47R_49E_50Q_52G_53A_54L_55F_67L_, Q9UKT9] | -3.49 | -2.97 | -0.178 | -1.64
FRCPICGHTFTQKGNLLRHIKL [46F_47R_49P_50I_52G_53H_54T_55F_67L_, Q9UKT9] | -2.68 | -2.91 | -2.15 | -2.02
FSCEICGRYFTQKGNLLRHIKL [46F_47S_49E_50I_52G_53R_54Y_55F_67L_, Q9UKT9] | -0.304 | -1.64 | -1.28 | -1.44
FDCNICGARFTQKGNLLRHIKL [46F_47D_49N_50I_52G_53A_54R_55F_67L_, Q9UKT9] | 1.3 | 0.634 | -0.123 | 1.24
LFCPICGFMCTQKGNLLRHIKL [46L_47F_49P_50I_52G_53F_54M_55C_67L_, Q9UKT9] | 2.71 | 2.77 | 2.05 | 0.947
FQCPICGRDFTQKGNLLRHIKL [46F_47Q_49P_50I_52G_53R_54D_55F_67L_, Q9UKT9] | -1.62 | -1.68 | 0.2 | 1.58
FECPQCGAVFTQKGNLLRHIKL [46F_47E_49P_50Q_52G_53A_54V_55F_67L_, Q9UKT9] | -2.29 | -2.41 | 0.278 | 0.0294
FHCDICGAPFTQKGNLLRHIKL [46F_47H_49D_50I_52G_53A_54P_55F_67L_, Q9UKT9] | 3.18 | 2.85 | 1.67 | 0.346
FTCPICGADFTQKGNLLRHIKL [46F_47T_49P_50I_52G_53A_54D_55F_67L_, Q9UKT9] | -0.0637 | 1.88 | 2.02 | 2.53
FGCPICGADFTQKGNLLRHIKL [46F_47G_49P_50I_52G_53A_54D_55F_67L_, Q9UKT9] | 1.78 | 0.634 | 1.7 | 0.267
FWCNICGAPFTQKGNLLRHIKL [46F_47W_49N_50I_52G_53A_54P_55F_67L_, Q9UKT9] | 2.88 | 2.66 | 1.69 | 0.25
FGCPICGAPFTQKGNLLRHIKL [46F_47G_49P_50I_52G_53A_54P_55F_67L_, Q9UKT9] | 3.74 | 2.38 | 1.84 | 1.66
FGCNICGAPFTQKGNLLRHIKL [46F_47G_49N_50I_52G_53A_54P_55F_67L_, Q9UKT9] | 0.653 | 0.355 | 0.00441 | -0.248
FHCPICGAPFTQKGNLLRHIKL [46F_47H_49P_50I_52G_53A_54P_55F_67L_, Q9UKT9] | 3.64 | 3.39 | 2.87 | 2.28
FWCPICGAMFTQKGNLLRHIKL [46F_47W_49P_50I_52G_53A_54M_55F_67L_, Q9UKT9] | 2.54 | 2.77 | 2 | 0.329
FTCPICGAPFTQKGNLLRHIKL [46F_47T_49P_50I_52G_53A_54P_55F_67L_, Q9UKT9] | 2.68 | 3.44 | 2.65 | 3.25
FWCPICGAPFTQKGNLLRHIKL [46F_47W_49P_50I_52G_53A_54P_55F_67L_, Q9UKT9] | 3.28 | 3.35 | 2.63 | 1.37
FTCPICGHPFTQKGNLLRHIKL [46F_47T_49P_50I_52G_53H_54P_55F_67L_, Q9UKT9] | -1.82 | -0.901 | 0.0444 | 0.479
FHCPICGADFTQKGNLLRHIKL [46F_47H_49P_50I_52G_53A_54D_55F_67L_, Q9UKT9] | -0.22 | -0.857 | 0.863 | -0.761
